From PubChem BioAssay
The source made the active and inactive calls. No stated cut-off is given here; in the data, active means inhibition above about 31%; inactive means the rest.

Assay: MRP1 drug-resistance reversers in H69AR cells – cell-based, doxorubicin co-treatment, pilot screen (AID 601)
Conditions: H69AR cells, CellTiter-Glo, 72 h; compound alone cytotoxicity; at 10 µM

Row | Compound | viability [%]
1 | Cc1ccc2cc(CCNC(=O)C(C)C)c(=O)[nH]c2c1C | 99
2 | CCOC(=O)c1c(C)n(C)c2c(C)cc(O)c(OC(C)=O)c12 | 101
3 | CC(C)(O)C#Cc1ccc(C(=O)N2CCN(C(=O)c3ccco3)CC2)cc1 | 96.9
4 | COc1ccc(-n2ncc3c(N4CCC(C)CC4)ncnc32)cc1 | 76.6
5 | CCc1nc2sc(C)c(C)c2c(=O)n1CCO | 94.7
6 | COc1cc2c(cc1OC)CN(C(=O)CSc1nc3[nH]ncc3c(=O)n1-c1ccccc1)CC2 | 91.7
7 | Cc1ccccc1-n1c(Cn2c(=O)sc3ccccc32)nnc1SCC(N)=O | 84.8
8 | Cc1nc2sc(C(c3cccs3)N3CCOCC3)c(O)n2n1 (stereo unspecified) | 88.6
9 | Cc1nc2ccccc2c2oc(C(=O)N3CCN(C(=O)c4ccco4)CC3)cc12 | 83.1
10 | CCC(C)NC(=O)c1cn(CC)c2ccc(S(=O)(=O)N(C)C)cc2c1=O (stereo unspecified) | 78.9
11 | O=C(OCN1C(=O)c2ccccc2C1=O)C1CCCCC1 | 87.6
12 | O=C(Nc1nc(-c2ccccn2)cs1)C1CC1 | 82
13 | COCCOC(=O)C1=C(C)N=c2s/c(=C\c3cccs3)c(=O)n2C1c1cccs1 (stereo unspecified) | 71.9
14 | CCOC(=O)c1sc2nc(NC(=O)C(C)(C)C)sc2c1C | 79.3
15 | Cn1c(Cc2ccccc2)nnc1SCC(=O)NC1CCCCC1 | 92.5
16 | CCCNC(=O)C1CC(=O)N(c2ccc(OCC(=O)Nc3cc(C)cc(C)c3)cc2)C1 (stereo unspecified) | 95.6
17 | O=P(O)(CN1CCCCCC1)CN1CCCCCC1 | 107
18 | O=c1oc2c3c4c(cc2cc1-c1nc2ccccc2[nH]1)CCCN4CCC3 | 83.3
19 | CCOC(=O)c1[nH]c(C)c(C(=O)NC)c1C | 98.8
20 | CCCOc1ccc(C2C(C(=O)OC)=CN(CCOC)C=C2C(=O)OC)cc1 | 90.4
21 | CCCCN(CC)CCCNC(=O)c1cc2c(=O)n(C)c3ccccc3c2n1C | 70.1

Assay: yeast transport mutant growth inhibition pilot in 384-well plates, post-Golgi transport modulator project (AID 636)
Conditions: absorbance 615 nm, about 18 h, stronger effect = higher value

Row | Compound | inhibition
22 | CC1CCc2nn(CC(=O)NCc3ccc4c(c3)OCO4)cc2C1 (stereo unspecified) | -2.93% (inactive)
23 | CCC(C)(C(=O)NC1CCCC1)N(Cc1cccs1)C(C)=O (stereo unspecified) | -9.04% (inactive)
24 | COc1ccc(CCNC(=O)c2cnn3ccccc23)c(OC)c1OC | -5.6% (inactive)
25 | CC1CCCN(S(=O)(=O)c2coc(C(N)=O)c2)C1 (stereo unspecified) | -0.51% (inactive)
26 | Cn1c(C(=O)NCC2CCCO2)cc2c(=O)n(C)c3ccccc3c21 (stereo unspecified) | -2.31% (inactive)
27 | O=C(Nc1cnn(Cc2ccc(Cl)cc2Cl)c1)c1noc2c1CCCC2 | -0.13% (inactive)
28 | Clc1cccc(N2CCN(Cc3nc(-c4ccccc4)no3)CC2)c1 | 0.53% (inactive)
29 | COC(=O)C1=C(C)NC(C)=C(C(=O)OC)C1C1CC=CCC1 (stereo unspecified) | -0.91% (inactive)
30 | Cc1nnc(SCC(=O)NCc2ccccc2)s1 | -1.43% (inactive)
31 | CC1=C(C(=O)Nc2ccc(F)cc2)C(c2cccc(C)c2)n2nc(CCCO)nc2N1 (stereo unspecified) | -3.73% (inactive)
32 | CCOc1ccc(OCCCCN(C)C)cc1 | -0.64% (inactive)
33 | CCCC(=O)C1=C(N(C)c2ccccc2)CC(C)(C)C(C(=O)OC)C1=O (stereo unspecified) | -2.47% (inactive)
34 | CC1Cc2ccccc2N1C(=O)C12CCC(C)(C(=O)C1)C2(C)C (stereo unspecified) | -5.47% (inactive)
35 | CC1CN(c2ccc(Oc3ccccc3)cc2)c2nc3c(c(=O)n(CC(N)=O)c(=O)n3C)n2C1 (stereo unspecified) | -4.67% (inactive)
36 | COc1ccc(N2CCN(C(c3ccccc3)c3sc4nc(C)nn4c3O)CC2)cc1 (stereo unspecified) | -4.93% (inactive)
37 | O=C(CCn1c(=O)oc2ccccc21)NCc1ccco1 | -3.47% (inactive)
38 | COc1cccc(C2CC(c3ccc(C)cc3)n3nc(N)nc3N2)c1 (stereo unspecified) | -4.1% (inactive)
39 | Cc1onc(-c2c(Cl)cccc2Cl)c1C(=O)NCC1CCCO1 (stereo unspecified) | -4.59% (inactive)
40 | CC(=O)Nc1cccc(NC(=O)CSc2nn3c(=O)c(C)nnc3s2)c1 | -5.73% (inactive)
41 | Cc1ccc2cc(CCNC(=O)C(C)C)c(=O)[nH]c2c1C | -4.8% (inactive)

Row | Compound | inhibition
42 | CCOC(=O)c1c(C)n(C)c2c(C)cc(O)c(OC(C)=O)c12 | -3.9% (inactive)
43 | CC(C)(O)C#Cc1ccc(C(=O)N2CCN(C(=O)c3ccco3)CC2)cc1 | -3.87% (inactive)
44 | COc1ccc(-n2ncc3c(N4CCC(C)CC4)ncnc32)cc1 | -4% (inactive)
45 | CCc1nc2sc(C)c(C)c2c(=O)n1CCO | -6.23% (inactive)
46 | COc1cc2c(cc1OC)CN(C(=O)CSc1nc3[nH]ncc3c(=O)n1-c1ccccc1)CC2 | -4.93% (inactive)
47 | Cc1ccccc1-n1c(Cn2c(=O)sc3ccccc32)nnc1SCC(N)=O | -6.27% (inactive)
48 | Cc1nc2sc(C(c3cccs3)N3CCOCC3)c(O)n2n1 (stereo unspecified) | -7.73% (inactive)
49 | Cc1nc2ccccc2c2oc(C(=O)N3CCN(C(=O)c4ccco4)CC3)cc12 | -2.69% (inactive)
50 | CCC(C)NC(=O)c1cn(CC)c2ccc(S(=O)(=O)N(C)C)cc2c1=O (stereo unspecified) | -4.53% (inactive)
51 | O=C(OCN1C(=O)c2ccccc2C1=O)C1CCCCC1 | 3.08% (inactive)
52 | O=C(Nc1nc(-c2ccccn2)cs1)C1CC1 | 1.07% (inactive)
53 | COCCOC(=O)C1=C(C)N=c2s/c(=C\c3cccs3)c(=O)n2C1c1cccs1 (stereo unspecified) | -6.89% (inactive)
54 | CCOC(=O)c1sc2nc(NC(=O)C(C)(C)C)sc2c1C | -3.73% (inactive)
55 | Cn1c(Cc2ccccc2)nnc1SCC(=O)NC1CCCCC1 | -6.08% (inactive)
56 | CCCNC(=O)C1CC(=O)N(c2ccc(OCC(=O)Nc3cc(C)cc(C)c3)cc2)C1 (stereo unspecified) | -0.53% (inactive)
57 | O=P(O)(CN1CCCCCC1)CN1CCCCCC1 | -2.84% (inactive)
58 | O=c1oc2c3c4c(cc2cc1-c1nc2ccccc2[nH]1)CCCN4CCC3 | -1.95% (inactive)
59 | CCOC(=O)c1[nH]c(C)c(C(=O)NC)c1C | -0.26% (inactive)
60 | CCCOc1ccc(C2C(C(=O)OC)=CN(CCOC)C=C2C(=O)OC)cc1 | -3.12% (inactive)
61 | CCCCN(CC)CCCNC(=O)c1cc2c(=O)n(C)c3ccccc3c2n1C | -2.05% (inactive)
